Structures are written as SMILES. Out of some 2,400 compounds screened, about 220 (9.2%) were called active.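 How the source made its calls: active means signal change above the mean of dofetilide-free buffer controls plus 3 SD, so a positive margin; inactive means the rest.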 This excerpt belongs to a sample that is enriched for actives.

This assay can be described thus: thallium signal changes without hERG – cell-based, CHO-K1 parental line, FluxOR thallium flux, counter-screen for hERG block protection project, confirmation (AID 1839).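 Further: compounds applied alone with no dofetilide to cells lacking hERG.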 To be noted: CHO-K1 parental cells, FluxOR thallium flux fluorescence; at 10 µM.
Regarding `Cc1nn(-c2ccccc2)c(C)c1S(=O)(=O)O`, the signal change vs control minus 3*SD hit threshold (margin above threshold, higher = more increase) is -23.2% (inactive).
The value for `COc1ccc(C(=O)Nc2ccccc2C(=O)O)cc1Cl` was -30.4% (inactive); that for `O=C1NC(=S)SC1=C1CCCCCC1` was 26% (active); that for `O=C(O)CCSc1ncnc2sc(-c3ccccc3)cc12` was -4.3% (inactive).
For `Cc1ccc(-c2nc(N)s[n+]2-c2ccccc2)cc1`, the signal change vs control minus 3*SD hit threshold (margin above threshold, higher = more increase) was -7.8% (inactive).
The value for `COc1cccc(C(=O)NNC(=O)C(=O)Nc2ccc(C)c(Cl)c2)c1` was 13.6% (active); that for `O=C(N/N=C\c1coc2ccccc2c1=O)c1ccco1` was -25.6% (inactive); that for `C=CCNC(=O)c1onc(CSc2ccc(OC)cc2)c1C(=O)O` was -35.4% (inactive).
`O=C(Cn1cncn1)c1ccccc1Br`: the signal change vs control minus 3*SD hit threshold (margin above threshold, higher = more increase) was -37.9% (inactive).
The value for `CCCCC1(O)CC(C(F)(F)F)=NN1C(=O)COc1ccccc1` (stereo not drawn) was -36.4% (inactive).
The value for `CS(=O)(=O)N1CCN(c2ccccc2NC(=O)Nc2cccc(Cl)c2)CC1` was -32.6% (inactive); that for `COc1cccc2sc(Nc3nnc(-c4ccc(F)cc4)o3)nc12` was 13.1% (active); that for `Cc1cc(C)c(C(=O)c2ccc(C(=O)N3CCCCC3)cc2)c(C)c1` was -37.3% (inactive).
`S=c1nc(C2CCCCC2)n(-c2ccccc2)[nH]1`: the signal change vs control minus 3*SD hit threshold (margin above threshold, higher = more increase) is -0.7% (inactive).
The value for `CC(C)COn1c(=S)[nH]c2ccccc2c1=O` was -10.2% (inactive).
The value for `CCCCC(=O)Nc1ccc(NCc2ccc(C)s2)cc1` was -5.7% (inactive); that for `O=c1oc2ccccc2c(Cl)c1CN1CCCCC1` was -42.9% (inactive).
As to `Cc1c(-c2ccccc2)sc2nc[nH]c(=S)c12`, the signal change vs control minus 3*SD hit threshold (margin above threshold, higher = more increase) is 6.1% (active).
The value for `S=c1[nH]c2cc(Cl)ccc2s1` was 38.9% (active); that for `Cc1ccc(CC23CN4CCN(CC(C4)C2O)C3)c(C)c1` (stereo not drawn) was -14.8% (inactive); that for `CSc1nc2c(c(=O)[nH]1)C(c1ccc(Cl)cc1)CC(=O)N2` (stereo not drawn) was -31.6% (inactive).
As to `CCOC(=O)c1c(NC(=S)NC)sc2c1CC(C)(C)SC2`, the signal change vs control minus 3*SD hit threshold (margin above threshold, higher = more increase) was 22.5% (active).
The value for `CN(C(=S)NC(=O)c1ccc(F)cc1)C1CCCCC1` was -31.9% (inactive); that for `Cc1ccc(NC(=O)C(=O)NNC(=O)c2ccccc2C)cc1Cl` was 35% (active).
In the case of `CCOc1cc(N2CCOCC2)c(OCC)cc1NC(=O)Cn1nc(C)c([N+](=O)[O-])c1C`, the signal change vs control minus 3*SD hit threshold (margin above threshold, higher = more increase) was -22.7% (inactive).
The value for `O=c1ccc(N=Nc2ccccc2)ccc1O` was 27.6% (active).
With `O=C(NC(=S)Nc1nc(-c2ccccc2)cs1)c1ccco1`, the signal change vs control minus 3*SD hit threshold (margin above threshold, higher = more increase) was -21.2% (inactive).
With `CCN(CC)CCCN1C(=O)c2oc3ccccc3c(=O)c2C1c1cccs1` (stereo not drawn), the signal change vs control minus 3*SD hit threshold (margin above threshold, higher = more increase) is -15.9% (inactive).
The value for `O=C(COC(=O)c1cnccn1)c1ccc(Cl)cc1` was -30.4% (inactive); that for `O=c1c2ccccc2[nH]c(=S)n1CCc1ccccc1` was 5.9% (active).
The value for `CCc1ccc2nc(NC(=O)c3cc(C)on3)sc2c1` was -21.2% (inactive); that for `C=CCN(c1ccc(Cl)cc1)S(=O)(=O)c1cccc(C(=O)O)c1` was -22.9% (inactive).
The value for `CCc1ccc(NC(=O)C(=O)NNC(=O)c2cccc(OC)c2)cc1` was 41.3% (active); that for `CCCn1c(SCN2C(=O)c3ccccc3C2=O)nc2cc(Cl)ccc2c1=O` was -10.9% (inactive); that for `Cn1nc(C(=O)Nc2ccc3c(c2)OCO3)c2ccccc2c1=O` was -35.3% (inactive).
As for `CCCCNC(=O)c1onc(CSc2nc3ccccc3[nH]2)c1C(=O)NCCCC`, the signal change vs control minus 3*SD hit threshold (margin above threshold, higher = more increase) was -27.7% (inactive).
The value for `O=C(CNC(=S)NC(=O)c1ccc(Br)o1)c1ccccc1` was -26.3% (inactive); that for `O=c1c2[nH]c3ccccc3c2nc2n1CCCS2` was -3.7% (inactive); that for `COc1ccc(NC(=O)C2CC3CCC2C3)c(OC)c1` (stereo not drawn) was -22.3% (inactive).
As for `CCOC(=O)Cc1csc(NC(=S)NC(=O)c2ccc(Cl)cc2)n1`, the signal change vs control minus 3*SD hit threshold (margin above threshold, higher = more increase) is -26.4% (inactive).
The value for `Cc1ccc(-n2ncc3c2CCCC3NC(=O)c2csnn2)cc1C` (stereo not drawn) was -37.5% (inactive).
The value for `Cc1ccc(-c2csc(=S)[nH]2)cc1` was 59.2% (active); that for `CCc1ccc(C(=O)NNC(=O)c2ccc(=O)n(C)n2)cc1` was -31% (inactive).
The value for `CCOc1ccc(CC(C(N)=O)C(N)=O)cc1` was -32.5% (inactive); that for `CCOc1ccc(C(C)NC(=S)NC2CCCCC2)cc1` (stereo not drawn) was -15.5% (inactive).
With `CC(C)=CCCC1=CCC2C(=O)NNC(=O)C2C1` (stereo not drawn), the signal change vs control minus 3*SD hit threshold (margin above threshold, higher = more increase) is -33.3% (inactive).
The value for `COC(=O)c1ccc(C(=O)NC(=S)Nc2nc3c(s2)CCCC3)cc1` was 2% (active); that for `O=C(COC(=O)c1cc(Br)ccc1O)Nc1cccnc1Cl` was -24.7% (inactive); that for `O=C(NCC1CCCO1)c1ccc2c(=O)n(Cc3ccco3)c(SCC(=O)N3CCCC3)nc2c1` (stereo not drawn) was -14.7% (inactive).
For the compound `Cc1cc(C)n(-c2nc3sc4c(c3c(=O)[nH]2)CCCC4)n1`, the signal change vs control minus 3*SD hit threshold (margin above threshold, higher = more increase) was -29.7% (inactive).
The value for `CCCCOC(=O)c1ccc(NC(=S)NC(=O)c2c(Cl)cnn2C)cc1` was -18.6% (inactive); that for `CCC1(c2ccc(Cl)cc2)NC(=S)N(c2ccccc2)N1` (stereo not drawn) was 40.1% (active); that for `COc1cccc(C(=O)NNC(=O)C(=O)Nc2cccc(Cl)c2C)c1` was -6.7% (inactive).
Turning to `C/C(=N\NC(=O)c1ccoc1C)c1cccc2ccccc12`, the signal change vs control minus 3*SD hit threshold (margin above threshold, higher = more increase) is -5.5% (inactive).
The value for `COC(=O)C1=C(C)N(CC2CCCO2)C(=O)/C1=C\c1ccc(O)cc1` (stereo not drawn) was -14.9% (inactive); that for `CC(=O)c1ccc2c(c1)OCCOCCOCCO2` was -35.7% (inactive); that for `CCc1nnc(NC(=O)c2c(C)nn(-c3ccccc3)c2Cl)s1` was -14.1% (inactive).
The value for `S=c1[nH]c(-c2cccs2)cn1-c1ccccc1` was -21.8% (inactive); that for `S=c1nc(-c2ccc(Br)cc2)[nH]c2ccccc12` was 53.6% (active); that for `COc1cc(NC(=O)CSc2ncnc3sc4c(c23)CCC(C)C4)c(C(=O)O)cc1OC` (stereo not drawn) was 29.8% (active).
As to `CC(C)(C)NC(=O)C(=O)NNC(=O)c1ccccc1`, the signal change vs control minus 3*SD hit threshold (margin above threshold, higher = more increase) was -23.3% (inactive).
The value for `COc1ccccc1N=Nc1ccc(O)c2ncccc12` was -39% (inactive).
The value for `CCOC(=O)c1sc(=S)n2c1[nH]c(=O)c1ccc(C(=O)OC)cc12` was 27.7% (active); that for `CC(C)CN1C(=O)/C(=C/c2ccco2)NC1=S` was -30.9% (inactive).
The value for `CCOCCCn1c(=S)[nH]c2cc(C(=O)NCCOC)ccc2c1=O` was -21.5% (inactive); that for `Cn1cc([N+](=O)[O-])c(C(=O)N/N=C\c2c[nH]c3ccccc23)n1` was -27% (inactive); that for `CCCn1c(O)c(N=NC(=O)c2ccco2)c2ccccc21` was 29.8% (active).
For `CC1CN(S(=O)(=O)c2ccc(-c3nc4ccccc4s3)cc2)CC(C)O1` (stereo not drawn), the signal change vs control minus 3*SD hit threshold (margin above threshold, higher = more increase) is -8.4% (inactive).
`CCOC(=O)c1sc(NN=C(C(=O)OC)C(=O)OC)c(C(=O)OCC)c1C`: the signal change vs control minus 3*SD hit threshold (margin above threshold, higher = more increase) was -7.4% (inactive).
The value for `O=C(NC(=S)Nc1nc2ccc(F)cc2s1)c1ccco1` was 47% (active); that for `C=CCn1c(=S)[nH]c2nc3c(cc2c1=O)CCCC3` was -15.7% (inactive); that for `C/C(=N\NC(N)=S)c1cccnc1` was -29.6% (inactive).
The value for `CCN(CC)C(=S)NC(=O)c1ccc(F)cc1` was -15.9% (inactive); that for `CCOC(=O)c1sc2ncnc(NCc3ccco3)c2c1C` was 1.7% (active).
The value for `O=[N+]([O-])c1ccc(CSc2nnc(SCc3ccc(Cl)cc3)s2)cc1` was -24.5% (inactive); that for `COc1ccc(C(=O)CC(=O)C(=O)Nc2ccccc2OC)cc1` was -25.2% (inactive); that for `CCOC(=O)C1=NN(C(=O)c2ccc(OC)cc2)C(O)(c2ccc(Cl)cc2)C1` (stereo not drawn) was 14.4% (active).
In the case of `O=C(CCc1ccccc1Cl)Nc1ccc(S(=O)(=O)N2CCOCC2)cc1`, the signal change vs control minus 3*SD hit threshold (margin above threshold, higher = more increase) is -31.3% (inactive).
The value for `Cc1cccc(/N=C/c2sc3ccccc3c2O)n1` was -19.2% (inactive).
The value for `Cc1ccccc1OCC(=O)N=Nc1c(O)n(C)c2ccccc12` was -17.7% (inactive); that for `CCC1(c2ccc(Cl)cc2)NC(=S)N(c2ccc(C)c(C)c2)N1` (stereo not drawn) was 40.7% (active).
For `COc1ccc(NC(=O)C(=O)NNC(=O)COc2ccc(Cl)cc2)c(OC)c1`, the signal change vs control minus 3*SD hit threshold (margin above threshold, higher = more increase) is -0.4% (inactive).
Regarding `COc1cccc(/C=N/n2c(SC)nnc2-c2ccccc2)c1O`, the signal change vs control minus 3*SD hit threshold (margin above threshold, higher = more increase) was -24.3% (inactive).
Take `COc1ccc(S(=O)(=O)Nc2ccc(Cl)cn2)c(C)c1C`: the signal change vs control minus 3*SD hit threshold (margin above threshold, higher = more increase) was -32.2% (inactive).
For the compound `O=C(NC(=S)NC1CCCc2ccccc21)c1ccco1` (stereo not drawn), the signal change vs control minus 3*SD hit threshold (margin above threshold, higher = more increase) is -14.2% (inactive).
As for `C=CCNC(=O)c1ccccc1NC(=O)COc1ccc(OC)cc1`, the signal change vs control minus 3*SD hit threshold (margin above threshold, higher = more increase) was -31.9% (inactive).
For the compound `CC1(C)Cc2c(sc3[nH]c(=S)n(Cc4ccccc4)c(=O)c23)CO1`, the signal change vs control minus 3*SD hit threshold (margin above threshold, higher = more increase) was -22.2% (inactive).
`CC1CCc2c(sc(NS(=O)(=O)c3ccccc3)c2C(=O)OC(C)C)C1` (stereo not drawn): the signal change vs control minus 3*SD hit threshold (margin above threshold, higher = more increase) was 5.8% (active).
The value for `Cc1ccc(N2CCN(C(=O)N3CCCC3)CC2)cc1C` was -15.1% (inactive).
In the case of `S=c1[nH]cnc2scc(-c3ccc(Br)cc3)c12`, the signal change vs control minus 3*SD hit threshold (margin above threshold, higher = more increase) is -22% (inactive).
The value for `CC1=C(C#N)C(Nc2cc(C)ccn2)(C(F)(F)F)C(=O)N1` (stereo not drawn) was -31.1% (inactive); that for `COc1ccc(NC(=O)c2ccc(COCC(F)(F)C(F)F)cc2)cc1` was -40.3% (inactive); that for `Cc1cccc(C(=O)NC(=S)NNC(=O)c2ccc(Cl)cc2)c1` was -44.5% (inactive).
Consider `COc1cccc(OC)c1C(=O)NC(=S)N1CCN(c2ccc(C(F)(F)F)cc2[N+](=O)[O-])CC1`, for which the signal change vs control minus 3*SD hit threshold (margin above threshold, higher = more increase) is -46.3% (inactive).
Take `O=C(NC(=S)Nc1ccc(C(F)(F)F)cc1)c1csnn1`: the signal change vs control minus 3*SD hit threshold (margin above threshold, higher = more increase) was 48.4% (active).
The value for `COc1ccccc1C(=O)NCc1ccc2c(c1)OCO2` was -31% (inactive).
The value for `CC(=O)NC1C(Oc2ccccc2C)OC(CO)C(O)C1O` (stereo not drawn) was -23.9% (inactive).
The value for `Oc1ccc(N=Nc2ccccc2-c2nn[nH]n2)c(O)c1` was -14.2% (inactive); that for `Cc1c(Cl)cccc1NC(=S)N=Nc1c(O)n(CN2CCOCC2)c2ccccc12` was -31.2% (inactive).
Regarding `CCn1c(O)c(N=NC2=NC(=O)CS2)c2ccccc21`, the signal change vs control minus 3*SD hit threshold (margin above threshold, higher = more increase) was -27% (inactive).
The value for `CC(=O)Oc1c(-c2ccco2)oc2ccccc2c1=O` was -12.5% (inactive); that for `Cc1ccc2c(c1)c1nnc(SCC(=O)Nc3ccc(N(C)C)cc3)nc1n2CC(=O)O` was -28.5% (inactive).
The value for `O=C(CC1CCCC1)Nc1ccc2c(c1)CCC2` was -18.5% (inactive).

The values are drawn from PubChem BioAssay AID1839 (Johns Hopkins Ion Channel Center, 2009).
